Data published in PubChem BioAssay (Tox21).
“And” between values parts separate entries of the source, which are not always exact repeats. Equal values may be shown once. Inconclusive results are not listed. Where a call stands in place of a potency, no number is given. Some structures have more than one record in an assay (separate samples or runs), and their calls can disagree. The source made the active and inactive calls. Unless noted, calls follow the shape of the full dose curve.

Tests used:
[1] = qHTS assay to identify small molecule antagonists of the sonic hedgehog signaling (Shh) pathway (AID 1259369); also: nearly all actives have a fitted effect of over 45% in size; also: potency is read from the fitted curve at half-maximal effect
How it was run: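 NIH/3T3-derived Gli1-Luc reporter cells plated 4 h, dosed with compound, then stimulated with conditioned medium for 24 h at 37 C. Firefly luciferase luminescence read after 30 min with detection reagent at room temperature.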

[2] = qHTS assay to identify small molecule agonists of the androgen receptor (AR) signaling pathway in the presence of an antagonist - cell viability counter screen (AID 1259379; active = well fitted curve in the direction sought with a large enough effect in the repeat runs; an effect the other way counts as inactive or inconclusive; also: nearly all actives have a fitted effect of over 25% in size; also: potency is read from the fitted curve at half-maximal effect)
How it was run: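 MDA-kb2 cells (MMTV-luciferase, AR/GR), 3,000/well, 5 h attachment, then 3.0 µM nilutamide (final) and compounds at 15 concentrations. Viability by CellTiter-Fluor fluorescence after 16 h at 37 °C, 0% CO2, in the reporter wells.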

[3] = qHTS assay to identify small molecule agonists of the estrogen receptor beta (ER-beta) signaling pathway - cell viability counter screen (AID 1259380; active = well fitted curve in the direction sought with a large enough effect in the repeat runs; an effect the other way counts as inactive or inconclusive; also: nearly all actives have a fitted effect of over 30% in size; also: potency is read from the fitted curve at half-maximal effect)
How it was run: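 ER-beta-UAS-bla HEK293T cells in medium with 2% charcoal-stripped FBS, pre-incubated 6 hr, then treated 16 hr at 37C. Cytotoxicity read in the same wells by CellTiter-Glo luminescence after 30 min at room temperature.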

[4] = biological target: Androgen receptor (Homo sapiens) (UniProt P10275); experiment: qHTS assay to identify small molecule agonists of the androgen receptor (AR) signaling pathway in the presence of an antagonist (AID 1259381); also: nearly all actives have a fitted effect of over 15% in size
Chain of Androgen receptor (Homo sapiens) (P10275 whole entry, looked up): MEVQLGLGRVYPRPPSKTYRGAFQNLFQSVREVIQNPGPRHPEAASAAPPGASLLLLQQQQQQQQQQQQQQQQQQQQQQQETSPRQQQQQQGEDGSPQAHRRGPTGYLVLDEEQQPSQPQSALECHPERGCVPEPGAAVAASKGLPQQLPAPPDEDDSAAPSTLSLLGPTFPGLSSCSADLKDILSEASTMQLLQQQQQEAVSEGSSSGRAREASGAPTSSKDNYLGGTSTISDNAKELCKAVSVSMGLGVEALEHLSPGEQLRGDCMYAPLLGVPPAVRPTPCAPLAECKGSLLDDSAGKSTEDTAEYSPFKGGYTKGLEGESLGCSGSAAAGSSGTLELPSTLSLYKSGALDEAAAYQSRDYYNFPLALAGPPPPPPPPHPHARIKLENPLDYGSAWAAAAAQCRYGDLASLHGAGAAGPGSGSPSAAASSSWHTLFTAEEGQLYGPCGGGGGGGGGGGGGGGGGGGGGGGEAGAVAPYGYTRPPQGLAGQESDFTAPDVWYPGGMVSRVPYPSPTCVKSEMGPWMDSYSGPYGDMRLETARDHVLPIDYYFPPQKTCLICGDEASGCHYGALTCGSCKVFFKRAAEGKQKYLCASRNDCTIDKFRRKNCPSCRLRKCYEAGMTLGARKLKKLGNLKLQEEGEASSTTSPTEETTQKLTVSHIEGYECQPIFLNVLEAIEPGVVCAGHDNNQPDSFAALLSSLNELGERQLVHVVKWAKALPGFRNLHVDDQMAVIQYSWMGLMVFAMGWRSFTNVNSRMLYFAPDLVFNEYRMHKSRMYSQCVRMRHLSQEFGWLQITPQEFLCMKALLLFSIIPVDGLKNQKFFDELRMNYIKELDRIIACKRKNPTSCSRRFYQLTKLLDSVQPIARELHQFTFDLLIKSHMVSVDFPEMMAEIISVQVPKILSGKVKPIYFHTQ
How it was run: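 MDA-kb2 cells carrying MMTV-luciferase (AR/GR responsive), 3,000 cells/well, co-treated with 3.0 uM nilutamide final. Compounds at 15 concentrations, 16 hr at 37C without CO2. Luciferase luminescence read after 30 min with ONE-Glo.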

[5] = qHTS assay to identify small molecule antagonists of the estrogen receptor beta (ER-beta) signaling pathway - cell viability counter screen (AID 1259382; active = well fitted curve in the direction sought with a large enough effect in the repeat runs; an effect the other way counts as inactive or inconclusive; also: nearly all actives have a fitted effect of over 55% in size; also: potency is read from the fitted curve at half-maximal effect)
How it was run: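 ER-beta-UAS-bla HEK293T cells in 2% charcoal-stripped FBS medium, treated with compound plus 1 nM 17-beta-estradiol for 16 h at 37C. Viability read by CellTiter-Glo luminescence after 30 min at room temperature in the same wells.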

[6] = biological target: Estrogen receptor (Homo sapiens) (UniProt P03372); experiment: qHTS assay to identify small molecule agonists of the estrogen receptor alpha (ER-alpha) signaling pathway in the presence of an antagonist (AID 1259383); also: top concentration of the series differs between compounds; nearly all actives have a fitted effect of over 15% in size
Chain of Estrogen receptor (Homo sapiens) (P03372 whole entry, looked up): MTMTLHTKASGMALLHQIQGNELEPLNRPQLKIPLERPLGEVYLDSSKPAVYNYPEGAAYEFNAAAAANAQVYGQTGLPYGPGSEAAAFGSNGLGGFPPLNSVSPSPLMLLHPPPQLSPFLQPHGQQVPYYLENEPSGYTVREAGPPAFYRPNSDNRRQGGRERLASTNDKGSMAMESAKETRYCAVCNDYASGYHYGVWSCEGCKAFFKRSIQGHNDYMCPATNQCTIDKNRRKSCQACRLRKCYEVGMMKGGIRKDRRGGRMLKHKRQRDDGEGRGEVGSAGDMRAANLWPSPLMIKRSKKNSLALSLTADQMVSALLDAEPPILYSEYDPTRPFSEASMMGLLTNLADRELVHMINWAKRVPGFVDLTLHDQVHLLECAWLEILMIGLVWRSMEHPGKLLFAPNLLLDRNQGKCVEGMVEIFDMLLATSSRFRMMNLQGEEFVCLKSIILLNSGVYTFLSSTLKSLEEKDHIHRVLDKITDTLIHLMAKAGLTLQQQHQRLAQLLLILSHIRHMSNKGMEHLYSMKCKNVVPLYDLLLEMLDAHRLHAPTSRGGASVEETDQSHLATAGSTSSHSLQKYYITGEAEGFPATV
How it was run: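 VM7Luc4E2 cells express endogenous full-length ER-alpha with an ERE-luciferase reporter and were hormone-deprived for 5 days. Compounds at 15 concentrations were added with 10.0nM ICI-182,780 for 22hr at 37C. Luminescence was read with ONE-Glo.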

[7] = qHTS assay to identify small molecule agonists or antagonists of the thyroid stimulating hormone receptor (TSHR) signaling pathway - wild type cell line counter screen (AID 1259384)
How it was run: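 Wild-type HEK293 cells were plated 18 h at 37 C/5% CO2, pin-dosed with compound plus Ro20-1724 medium, held 30 min at room temperature, then given cAMP-d2 and anti-cAMP-cryptate; fluorescence was read after 1 h. Fifteen concentrations, triplicate.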

[8] = biological target: Thyrotropin receptor (Homo sapiens) (UniProt P16473); experiment: qHTS assay to identify small molecule antagonists of the thyroid stimulating hormone receptor (TSHR) signaling pathway (AID 1259385); also: nearly all actives have a fitted effect of over 20% in size; also: potency is read from the fitted curve at half-maximal effect
Chain of Thyrotropin receptor (Homo sapiens) (P16473 whole entry, looked up): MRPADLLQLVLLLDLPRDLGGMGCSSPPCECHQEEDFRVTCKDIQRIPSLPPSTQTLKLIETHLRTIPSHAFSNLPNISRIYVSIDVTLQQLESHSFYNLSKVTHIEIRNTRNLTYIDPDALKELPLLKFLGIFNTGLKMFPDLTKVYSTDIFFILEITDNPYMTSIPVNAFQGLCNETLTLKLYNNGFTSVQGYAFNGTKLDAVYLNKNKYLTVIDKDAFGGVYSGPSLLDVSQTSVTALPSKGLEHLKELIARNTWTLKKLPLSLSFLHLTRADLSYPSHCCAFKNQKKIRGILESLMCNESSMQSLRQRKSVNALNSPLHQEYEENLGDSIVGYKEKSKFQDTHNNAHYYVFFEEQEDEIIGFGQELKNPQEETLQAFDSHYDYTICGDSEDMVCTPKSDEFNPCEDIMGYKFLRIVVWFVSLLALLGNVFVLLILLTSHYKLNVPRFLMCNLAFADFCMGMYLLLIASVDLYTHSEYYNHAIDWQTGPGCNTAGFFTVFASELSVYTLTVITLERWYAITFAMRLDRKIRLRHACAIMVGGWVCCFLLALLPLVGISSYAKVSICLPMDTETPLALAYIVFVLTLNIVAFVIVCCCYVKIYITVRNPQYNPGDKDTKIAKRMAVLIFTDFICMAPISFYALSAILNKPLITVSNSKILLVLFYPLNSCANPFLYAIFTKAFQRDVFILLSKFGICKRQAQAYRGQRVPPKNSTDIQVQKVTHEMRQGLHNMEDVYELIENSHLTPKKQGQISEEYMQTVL
How it was run: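 TSHR-HEK293 cells were plated and held 18 h at 37C/5% CO2, then given compound plus Ro20-1724 and stimulated with TSH at 1.5 ng/mL final. After 30 min at room temperature, cAMP was detected with cAMP-d2/anti-cAMP-cryptate (1 h) by fluorescence.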

[9] = biological target: Estrogen receptor beta (Homo sapiens) (UniProt Q92731); experiment: qHTS assay to identify small molecule antagonists of the estrogen receptor beta (ER-beta) signaling pathway (AID 1259378; active = well fitted inhibition curve with a large enough effect in the signal ratio in the repeat runs, not every such curve was filed as active; the % refers to the signal ratio; also: potency is read from the fitted curve at half-maximal effect)
Chain of Estrogen receptor beta (Homo sapiens) (Q92731 whole entry, looked up): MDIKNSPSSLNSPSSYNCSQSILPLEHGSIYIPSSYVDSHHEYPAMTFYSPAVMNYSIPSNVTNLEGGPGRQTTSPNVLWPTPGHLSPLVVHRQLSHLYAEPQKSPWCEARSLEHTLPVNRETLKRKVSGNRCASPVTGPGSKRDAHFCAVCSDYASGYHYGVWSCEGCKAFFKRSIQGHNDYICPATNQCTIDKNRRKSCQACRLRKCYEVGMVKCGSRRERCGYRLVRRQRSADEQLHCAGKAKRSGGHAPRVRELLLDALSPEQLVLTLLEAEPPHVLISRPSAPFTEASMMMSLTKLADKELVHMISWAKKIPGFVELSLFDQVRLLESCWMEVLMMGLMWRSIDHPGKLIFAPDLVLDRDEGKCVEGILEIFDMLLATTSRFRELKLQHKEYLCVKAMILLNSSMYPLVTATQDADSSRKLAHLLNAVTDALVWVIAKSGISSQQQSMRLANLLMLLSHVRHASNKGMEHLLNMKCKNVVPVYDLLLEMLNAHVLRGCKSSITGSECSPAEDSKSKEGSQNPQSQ
How it was run: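 ER-beta-UAS-bla HEK293T (GripTite) cells in 2% charcoal-stripped FBS medium were preincubated 6 hr at 37C, dosed with compound, then stimulated with 1 nM E2 (final) for 16 hr; beta-lactamase reporter read by B/G FRET fluorescence after 2 hr substrate loading.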

[10] = biological target: Estrogen receptor beta (Homo sapiens) (UniProt Q92731); experiment: qHTS assay to identify small molecule agonists of the estrogen receptor beta (ER-beta) signaling pathway (AID 1259377; active = well fitted activation curve with a large enough effect in the signal ratio in the repeat runs, not every such curve was filed as active; the % refers to the signal ratio)
How it was run: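 Read-out: beta-lactamase FRET fluorescence. Cell line: ER-beta-UAS-bla HEK293T in 2% charcoal-stripped FBS. Exposure: 16 hr at 37C. Substrate step: 2 h at room temperature.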

CCN1CCC2(CC1)COc1cc3c(cc12)N(C(=O)c1ccc(-c2ccc(-c4nnc(C)o4)cc2C)cc1)CC3
Potency [1]: 2 µM (active)
Potency [2]: 63.3 µM (active)
Potency [3]: 6.33 µM (active)
Potency [4]: inactive
Potency [5]: 11.2 µM (active)
Potency [6]: inactive
Potency [7]: inactive
Potency [8]: 63.3 µM (active)

Cc1cc(C2CC2)nc(Nc2ccccc2)n1
Potency [1]: inactive
Potency [9]: inactive
Potency [2]: inactive
Potency [5]: inactive
Potency [6]: inactive
Potency [8]: inactive

CC(C)=CCN1CC[C@@]2(C)c3cc(O)ccc3C[C@@H]1[C@@H]2C
Potency [1]: inactive
Potency [10]: inactive
Potency [3]: inactive
Potency [5]: inactive
Potency [6]: inactive
Potency [7]: inactive
Potency [8]: inactive

O=C(CCCCl)c1ccc(F)cc1
Potency [1]: inactive
Potency [2]: inactive
Potency [3]: inactive
Potency [4]: inactive
Potency [5]: inactive
Potency [6]: inactive
Potency [7]: inactive
Potency [8]: inactive

COc1ccc2[nH]cc(CCN(C(C)C)C(C)C)c2c1
Potency [1]: inactive
Potency [9]: inactive
Potency [2]: inactive
Potency [7]: inactive
Potency [8]: inactive

Cc1ccc2cc3c(ccc4ccccc43)c3c2c1CC3
Potency [1]: inactive
Potency [9]: inactive
Potency [2]: inactive
Potency [3]: inactive
Potency [6]: inactive
Potency [7]: inactive
Potency [8]: inactive

[Cl-].[Cl-].[Sn+2]
Potency [1]: inactive
Potency [2]: inactive
Potency [3]: inactive

N#Cc1sc2c(=O)c3ccccc3c(=O)c=2sc1C#N
Potency [1]: 3.86 µM (active)
Potency [2]: 17.2 µM (active)
Potency [3]: 21.7 µM (active)
Potency [4]: inactive
Potency [5]: 17.2 µM (active)
Potency [6]: inactive
Potency [7]: inactive

CN(C)C(=S)SSC(=S)N(C)C
Potency [1]: 47.9 nM (active) and 306 nM (active) and 531 nM (active)
Potency [2]: 60.3 µM (active) and 68.6 µM (active) and inactive
Potency [3]: 135 nM (active) and 1.72 µM (active) and 119 nM (active)
Potency [4]: inactive
Potency [5]: 479 nM (active) and 273 nM (active) and 237 nM (active)
Potency [6]: inactive

Fc1ccc(C(OCCN2CCN(CCCc3ccccc3)CC2)c2ccc(F)cc2)cc1
Potency [1]: 5.31 µM (active)
Potency [2]: 26.6 µM (active)
Potency [3]: 26.6 µM (active)
Potency [4]: inactive
Potency [5]: 26.6 µM (active)
Potency [6]: inactive

Cc1ccc(C)c2ccccc12
Potency [1]: inactive
Potency [9]: inactive
Potency [2]: inactive
Potency [3]: inactive
Potency [4]: inactive
Potency [5]: inactive

CC(=O)[O-].CC(=O)[O-].O.O.O.[Pb+2]
Potency [1]: inactive
Potency [2]: inactive
Potency [3]: inactive

CN
Potency [1]: inactive
Potency [9]: inactive
Potency [2]: inactive
Potency [3]: inactive
Potency [5]: inactive
Potency [7]: inactive
Potency [8]: inactive

O=[N+]([O-])C(Br)Br
Potency [1]: inactive
Potency [10]: inactive
Potency [3]: inactive
Potency [4]: inactive
Potency [7]: inactive

CC(C)N(C(=O)SC/C(Cl)=C/Cl)C(C)C
Potency [1]: inactive
Potency [10]: inactive
Potency [2]: inactive
Potency [3]: inactive
Potency [5]: inactive
Potency [6]: inactive
Potency [7]: inactive
Potency [8]: inactive

CCC(C)c1cccc(C(C)CC)c1O (stereo unspecified)
Potency [1]: inactive
Potency [10]: inactive
Potency [2]: inactive
Potency [3]: inactive
Potency [5]: inactive
Potency [6]: inactive
Potency [7]: inactive
Potency [8]: inactive

CC(C)Br
Potency [1]: inactive
Potency [10]: inactive
Potency [2]: inactive
Potency [5]: inactive
Potency [6]: inactive
Potency [7]: inactive
Potency [8]: inactive

CSC(=O)c1c(C(F)F)nc(C(F)(F)F)c(C(=O)SC)c1CC(C)C
Potency [1]: inactive
Potency [10]: inactive
Potency [2]: inactive
Potency [5]: inactive
Potency [6]: inactive
Potency [7]: inactive
Potency [8]: inactive

Brc1ccc(Oc2ccc(Br)cc2Br)c(Br)c1
Potency [1]: inactive
Potency [10]: inactive
Potency [2]: inactive
Potency [5]: inactive
Potency [6]: inactive
Potency [8]: 61.2 µM (active)

CCCCC/C=C\C/C=C\C/C=C\C/C=C\CCCC(=O)NCC(=O)O
Potency [1]: inactive
Potency [10]: inactive
Potency [2]: inactive
Potency [3]: 11.9 µM (active)
Potency [6]: inactive

ClCBr
Potency [1]: inactive
Potency [9]: inactive
Potency [2]: inactive
Potency [5]: inactive
Potency [6]: inactive
Potency [7]: inactive
Potency [8]: inactive

CCCCC(CC)COC(=O)OOC(C)(C)C (stereo unspecified)
Potency [1]: inactive
Potency [2]: inactive
Potency [3]: inactive

S=C=Nc1ccccc1
Potency [1]: inactive
Potency [9]: inactive
Potency [2]: inactive
Potency [4]: inactive
Potency [5]: inactive
Potency [6]: inactive

Oc1ccc2[nH]cc(CCCCN3CC=C(c4ccccc4)CC3)c2c1
Potency [1]: 3.35 µM (active)
Potency [9]: inactive
Potency [3]: 29.8 µM (active)
Potency [5]: inactive
Potency [7]: inactive
Potency [8]: inactive

Cc1cccc(Cc2cnc[nH]2)c1C
Potency [1]: inactive
Potency [10]: inactive
Potency [2]: inactive
Potency [3]: inactive
Potency [5]: inactive
Potency [6]: inactive
Potency [7]: inactive
Potency [8]: inactive

COc1nc(C)nc(NC(=O)NS(=O)(=O)c2ccccc2Cl)n1
Potency [1]: inactive
Potency [9]: inactive
Potency [2]: inactive
Potency [3]: inactive
Potency [5]: inactive
Potency [6]: inactive
Potency [7]: inactive
Potency [8]: inactive

CCN(CC)CCc1c[nH]c2ccccc12
Potency [1]: 50.9 µM (active)
Potency [10]: inactive
Potency [2]: inactive
Potency [3]: inactive
Potency [6]: inactive
Potency [8]: inactive

Nc1ccc(N=Nc2ccccc2)cc1
Potency [1]: 21.7 µM (active)
Potency [9]: 21.7 µM (active)
Potency [5]: inactive
Potency [6]: inactive
Potency [7]: inactive

Nc1nc(N)c(N)c(N)n1
Potency [1]: inactive
Potency [2]: inactive
Potency [3]: inactive

CC(=O)[O][Pb]([c]1ccccc1)([c]1ccccc1)[c]1ccccc1
Potency [1]: 0.386 µM (active)
Potency [9]: 0.969 µM (active)
Potency [2]: 7.7 µM (active)
Potency [3]: 4.86 µM (active)
Potency [4]: inactive
Potency [5]: 5.45 µM (active)
Potency [6]: inactive
Potency [7]: inactive
Potency [8]: 24.3 µM (active)
